Values without a mark were called inactive.
Tested on: Vero E6 infected with SARS-CoV-2
Experiment: inhibition of SARS-CoV-2 cytopathic effect; higher = more antiviral protection, active = above 15
Settings: 48 h

SMILES | inhibition of SARS-CoV-2 cytopathic effect (1 nM) | inhibition of SARS-CoV-2 cytopathic effect (8.33 nM) | inhibition of SARS-CoV-2 cytopathic effect (100 nM) | inhibition of SARS-CoV-2 cytopathic effect (833.33 nM) | inhibition of SARS-CoV-2 cytopathic effect (10000 nM)
CN(C)CC[C@@H](c1ccc(Cl)cc1)c1ccccn1 [chlorphenamine] | 0.315% | 1.98% | -0.53% | 0.17% | -5.02%
Clc1cccc(-n2nnnc2NCc2ccccc2Oc2ccccn2)c1Cl | 1.27% | -1.76% | -3.85% | 0.18% | 1.67%
NCCCCN=C(N)N [agmatine] | 2.36% | 2.56% | -1.24% | -2.12% | -4.69%
FC(F)(F)c1ccccc1-c1cc(C(F)(F)F)c2[nH]c(C3=NOC4(CCCCC4)C3)nc2c1 | -0.82% | 0.77% | -0.98% | -2.13% | -3.97%
CCOC(=O)N1CSC[C@H]1C(=O)O [telmesteine] | 1.96% | 2.23% | 2.74% | 4.95% | -0.12%
CC(C)CC(=O)N[C@H](C(=O)N[C@H](C(=O)N[C@@H](CC(C)C)[C@@H](O)CC(=O)N[C@@H](C)C(=O)N[C@@H](CC(C)C)[C@@H](O)CC(=O)O)C(C)C)C(C)C [pepstatin] | 1.4% | 0.77% | -0.17% | -1.52% | -4.53%
CC(C)(C)c1cc(C=C(C#N)C#N)cc(Br)c1O | 0.94% | -0.19% | 0.29% | -1.48% | 4.93%
O=C(O)[C@H]1O[C@@H](Oc2cc3oc(-c4ccccc4)cc(=O)c3c(O)c2O)[C@H](O)[C@@H](O)[C@@H]1O [baicalin] | 2.44% | -0.79% | -1.89% | -5.03% | 2.97%
COc1cc2nc(N3CCN(C(=O)c4ccco4)CC3)nc(N)c2cc1OC [prazosin] | 0.79% | -8.02% | -0.93% | -1.57% | 1.13%
CN(C)CCC(c1ccc(Br)cc1)c1ccccn1 (stereo not given) [brompheniramine] | 4.45% | 3.77% | -3.1% | -0.09% | -4.65%
CN(C)C[C@H](O)Cn1c2ccc(Br)cc2c2cc(Br)ccc21 (racemic) [wiskostatin] | -2.04% | -1.61% | 0.88% | -1.26% | 57.3% (active)
CNC(=O)c1nn(C)c2c1C(C)(C)Cc1cnc(Nc3ccc(N4CCN(C)CC4)cc3)nc1-2 | 0.32% | 0.79% | 1.17% | -4.6% | -10.3%
CC(=O)c1ccc(S(=O)(=O)NC(=O)NC2CCCCC2)cc1 [acetohexamide] | -0.51% | -0.35% | -0.58% | 0.37% | -0.22%
COc1c(N2CCNC(C)C2)c(F)cc2c(=O)c(C(=O)O)cn(C3CC3)c12 (stereo not given) [gatifloxacin] | -0.1% | 1.9% | 0.16% | 0.37% | -2.52%
Clc1ccc(C(Cn2ccnc2)OCc2ccc(Sc3ccccc3)cc2)c(Cl)c1 (stereo not given) [fenticonazole] | -3.37% | 3.19% | 0.76% | 0.19% | 2.21%
O=C(/C=C/c1ccccc1)NC(NC(=S)Nc1cccc2cccnc12)C(Cl)(Cl)Cl (stereo not given) [salubrinal] | 3.2% | 0.1% | 1.16% | -0.28% | 1.23%
C[C@]12C=CC(=O)C=C1CC[C@@H]1[C@@H]2[C@@H](O)C[C@@]2(C)[C@H]1CC[C@]2(O)C(=O)COP(=O)(O)O [prednisolone-sodium-phosphate] | -6.31% | -10% | -8.54% | -9.6% | -4.78%
NC1(c2ccc(-c3nc4ccn5c(=O)[nH]nc5c4cc3-c3ccccc3)cc2)CCC1 | -1.08% | 0.48% | 2.84% | 1.79% | 24.5% (active)

Source: the supplement of paper PMC13380429
